Hits are enriched below; roughly 0.93% of the tested compounds scored in any of these assays.
WNV protease inh: blocks West Nile virus NS2B-NS3 protease activity | P06935 | WNV NS2B-NS3 protease, fluorogenic substrate Ex360/Em465; stronger effect = lower value | z-score (no concentration beside the values) | 65,000 compounds, 0.18% hits | AID 577; in the data active = z-score below about -3
Cdc25B block: inhibitors of human Cdc25B phosphatase | P30305 | recombinant Cdc25B, OMFP fluorescence Ex485/Em525 | inhibition, %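 (compounds tested at 10 µM final in the well)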 | 65,000 compounds, 0.1% hits | AID 368; in the data active = inhibition above about 50%
DUSP1 inh: inhibitors of human MKP-1 phosphatase; P28562; recombinant MKP-1, OMFP hydrolysis fluorescence; inhibition, %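 (compounds tested at a single concentration somewhere between 10 and 100 µM)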; 65,000 compounds, 0.15% hits;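 active = inhibition above about 50%, limit read from the data; inconclusive = inhibition over screen mean plus 3 SD, below that limit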
MMP13 inh: inhibitors of human MMP13. 65,000 compounds, 0.07% hits. inhibition, % at 4 µM. MMP-13 fTHP FRET cleavage, Mca fluorescence. P45452. AID 570;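 active = inhibition above the mean of compound-free control plate wells plus 3 SD, cut at about 14% in these data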
BAP1 block: blocks human BAP1 ubiquitin-AMC hydrolysis; AID 436; calls only at 20 µM; 72,000 compounds, 0.48% hits; recombinant BAP1, Ub-AMC hydrolysis fluorescence kinetic; stronger effect = lower value;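 active = activity remaining at or below 50% of control, provided the compound also passes the data quality filters; inactive = the rest, including low values that fail the filters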
Target sequence (Q92560 whole entry, looked up): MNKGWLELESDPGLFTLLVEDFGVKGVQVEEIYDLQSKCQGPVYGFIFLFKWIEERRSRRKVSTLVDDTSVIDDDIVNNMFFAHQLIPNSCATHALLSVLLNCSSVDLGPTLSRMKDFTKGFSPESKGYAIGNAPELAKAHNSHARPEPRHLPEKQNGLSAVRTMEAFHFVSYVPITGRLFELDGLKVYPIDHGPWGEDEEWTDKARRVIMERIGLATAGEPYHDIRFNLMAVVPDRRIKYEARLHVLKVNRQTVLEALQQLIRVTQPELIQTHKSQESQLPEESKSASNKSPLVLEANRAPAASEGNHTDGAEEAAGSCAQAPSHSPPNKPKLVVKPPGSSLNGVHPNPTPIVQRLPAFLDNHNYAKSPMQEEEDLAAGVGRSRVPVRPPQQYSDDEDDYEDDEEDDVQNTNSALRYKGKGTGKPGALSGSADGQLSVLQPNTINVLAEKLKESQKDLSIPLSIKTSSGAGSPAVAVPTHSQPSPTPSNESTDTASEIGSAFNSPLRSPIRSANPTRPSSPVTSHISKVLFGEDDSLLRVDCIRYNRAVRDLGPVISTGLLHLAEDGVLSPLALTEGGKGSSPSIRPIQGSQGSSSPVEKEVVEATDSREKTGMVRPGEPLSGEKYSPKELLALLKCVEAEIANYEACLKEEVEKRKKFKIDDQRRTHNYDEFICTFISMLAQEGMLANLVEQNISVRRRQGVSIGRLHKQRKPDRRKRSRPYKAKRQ
BAP1 inh conf: BAP1 (human) enzyme inhibition, confirmed | shares compounds with BAP1 block | purified BAP1, Ub-ethyl ester hydrolysis, HPLC; stronger effect = lower value | % of control activity, % at 20 µM | 310 compounds, 8% hits | AID 753;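 active = percent of control activity at or below 60%; inconclusive = HPLC trace unusable from injection failure or solvent front hiding peaks; inactive = the rest, plus ubiquitin peak ratio over a set limit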
Large screens that a line does not name were inactive (follow-up assays come after a bar, where shown).

Cc1nc(SCC(=O)Nc2ccc3c(c2)OCCO3)c2oc3ccccc3c2n1	none (no result: WNV protease inh, Cdc25B block, DUSP1 inh, BAP1 block)
COc1cccc(-c2csc(N3CCN(S(=O)(=O)c4ccc(F)cc4)CC3)n2)c1	BAP1 block active | BAP1 inh conf inactive
CCn1c(=O)c2cc(C(=O)N3CCOCC3)sc2c2ccccc21	BAP1 block active | BAP1 inh conf inactive
CCCc1ccc(Oc2c(-c3ccc(O)c(C)c3O)n[nH]c2C)cc1	BAP1 block active | BAP1 inh conf inactive
CCOc1ccc2nc(NC(=O)CN3CCC(n4nnc5cc(F)ccc54)CC3)sc2c1	BAP1 block active | BAP1 inh conf inactive
c1ccc(-c2nnc3sc(-c4ccncc4)nn23)cc1	none
Cc1ccc(N(Cc2ccc(C(=O)NC(C)c3ccccc3)cc2)S(C)(=O)=O)cc1C (configuration not stated)	none (no result: WNV protease inh, Cdc25B block, DUSP1 inh, MMP13 inh)
COc1cc2c(cc1OC)-c1cc(N3CCCc4ccccc43)nc(=O)n1CC2	none
O=S(=O)(c1ccc2c(c1)oc1ccccc12)N1CCOCC1	BAP1 block active | BAP1 inh conf inactive
CCOC(=O)c1c(N=CC=Cc2ccc([N+](=O)[O-])cc2)sc2c1CCCC2	none (no result: WNV protease inh, Cdc25B block, DUSP1 inh, MMP13 inh)
COc1ccccc1N1CCN(c2nc3ccccc3nc2C(C#N)C(=O)OC(C)C)CC1 (configuration not stated)	BAP1 block active | BAP1 inh conf inactive
CC1CCc2nc(NC(=O)c3ccc(S(=O)(=O)N4CCOCC4)cc3)sc2C1 (configuration not stated)	none (no result: WNV protease inh, Cdc25B block, DUSP1 inh, MMP13 inh)
O=C(CSc1nc2c(c(=O)n1-c1ccc(Cl)cc1)SCC2)N1CCOCC1	none
COc1ccc2c(c1)c1nc(SCC(C)C)n(CCO)c(=O)c1n2C	BAP1 block active | BAP1 inh conf inactive
CCOc1ccc(N2Cc3ccccc3C2)cc1	BAP1 block active | BAP1 inh conf inactive
Cc1ccc(Cl)cc1N1CCN(C(c2ccc(C#N)cc2)c2nnnn2C2CCCC2)CC1 (configuration not stated)	BAP1 block active | BAP1 inh conf inactive
O=C(Nc1nonc1NC(=O)c1ccccc1)c1ccccc1	none (no result: WNV protease inh, Cdc25B block, DUSP1 inh, MMP13 inh)
CC(=O)c1sc2ccccc2c1OC(=O)c1ccccc1F	none (no result: WNV protease inh, Cdc25B block, DUSP1 inh, MMP13 inh)
CCOC(=O)Cn1nnnc1CN(Cc1ccc(OC)cc1)Cc1cc2cc(CC)ccc2[nH]c1=O	BAP1 block active | BAP1 inh conf inactive
CC1CCc2nc(NC(=O)c3cc(C(C)(C)C)nn3C)sc2C1 (configuration not stated)	BAP1 block active | BAP1 inh conf inactive
CC(=O)C(C(C)=O)c1c(Cl)c(O)c(O)c2c(C(=O)c3ccccc3)coc12	BAP1 block active | BAP1 inh conf inactive
NC1=CC(=O)c2cccc3cccc1c23	BAP1 block active | BAP1 inh conf inactive
N#Cc1nc(-c2ccccc2F)oc1NCCN1CCOCC1	BAP1 block active | BAP1 inh conf inactive
CCCc1cc(=O)oc2cc(C)c(CN3CCCC3)c(O)c12	BAP1 block active | BAP1 inh conf inactive
CCCc1ccc(Oc2c(-c3ccc(OCC)cc3O)n[nH]c2C)cc1	none (no result: WNV protease inh, Cdc25B block, DUSP1 inh, MMP13 inh)
c1ccc(-n2cnnc2SCc2nc3ccccc3s2)cc1	BAP1 block active | BAP1 inh conf inactive
CN(C)c1ccc(-c2nn3c(-c4ccc(Cl)cc4Cl)nnc3s2)cc1	BAP1 block active | BAP1 inh conf inactive
CCCc1ccc(Oc2cn[nH]c2-c2ccc(O)c(C)c2O)cc1	BAP1 block active | BAP1 inh conf 59
COc1cc2c(cc1OC)-c1cc(N3CCCCCC3)nc(=O)n1CC2	BAP1 block active | BAP1 inh conf inactive
O=C(O)c1c(-c2ccccc2)c2oc3ccccc3c2[nH]c1=O	BAP1 block active | BAP1 inh conf inactive
COc1ccc(-c2cc3c(=O)n(CC(=O)NC4CCN(Cc5ccccc5)CC4)ncn3n2)cc1	BAP1 block active | BAP1 inh conf inactive
CCOC(=O)N1CCN(C(=O)c2cccn3c(=O)c4sccc4nc23)CC1	BAP1 block active | BAP1 inh conf inactive
CCCCCCc1cc2c(=O)c(-c3csc(C)n3)coc2cc1O	none (no result: WNV protease inh, Cdc25B block, DUSP1 inh, MMP13 inh)
O=C(O)c1cccc(NC(=O)c2ccc(N3C(=O)c4ccc([N+](=O)[O-])cc4C3=O)cc2)c1	none (no result: WNV protease inh, Cdc25B block, DUSP1 inh, MMP13 inh)
Cc1cc(C)cc(OCc2nnc(SCC(=O)N3CCN(c4ccccc4)CC3)o2)c1	BAP1 block active | BAP1 inh conf inactive
Cc1ccc(/C=c2\sc3nc(-c4ccco4)nn3c2=O)o1	none
COc1ccccc1OCc1ccc(C(=O)n2nc(C)c(Cl)c2C)o1	BAP1 block active | BAP1 inh conf inactive
O=C(CSc1nc2c(c(=O)n1-c1ccc(F)cc1)SCC2)Nc1ccc2c(c1)OCO2	none (no result: WNV protease inh, Cdc25B block, DUSP1 inh, BAP1 block)
COc1cc(-c2c(C#N)c(N)n3c(nc4ccccc43)c2C#N)ccc1OCc1ccccc1	none (no result: WNV protease inh, Cdc25B block, DUSP1 inh, MMP13 inh)
Cc1ccccc1N1CCN(c2ncnc3c2cnn3Cc2ccc(Cl)cc2)CC1	BAP1 block active | BAP1 inh conf inactive
CCC(C)(C)n1nnnc1CN(Cc1cc2cc(OC)ccc2[nH]c1=O)C1CCCC1	BAP1 block active | BAP1 inh conf inactive
O=C(O)c1ccccc1-c1nc2ccc([N+](=O)[O-])cc2[nH]1	none (no result: WNV protease inh, Cdc25B block, DUSP1 inh, MMP13 inh)
CCCCCCNC(=O)C(C#N)c1nc2ccccc2nc1N1CCCC1 (configuration not stated)	BAP1 block active | BAP1 inh conf inactive
Cc1cccn2c(=O)c3cc(C(=O)N4CCc5ccccc54)n(C)c3nc12	BAP1 block active | BAP1 inh conf inactive
COc1ccc(-n2c(SCC(=O)Nc3ccc4c(c3)OCO4)nc3c(c2=O)SCC3)cc1	BAP1 block active | BAP1 inh conf inactive
Cc1cc(Cl)ccc1OCC(=O)Nc1ccc(C(=O)OC2CCCCC2)cc1	none (no result: WNV protease inh, Cdc25B block, DUSP1 inh, MMP13 inh)
COC1=Cc2c(ccc3ccc(=O)oc23)OC1(C)C	none (no result: BAP1 block)
C=CCn1c(-c2cc(OC)c(OC)c(OC)c2)n[nH]c1=S	BAP1 block active | BAP1 inh conf inactive
Cc1ccc2oc(=O)c3cnn(CC(=O)NC4CCN(Cc5ccccc5)CC4)c3c2c1	none
O=c1c2ccccc2c(=O)c2c1c(O)cc1oc3ccccc3[nH]c12	none (no result: WNV protease inh, Cdc25B block, DUSP1 inh, MMP13 inh)
Cc1nc([N+](=O)[O-])cn1Cc1cccc(C(F)(F)F)c1	none (no result: WNV protease inh, Cdc25B block, DUSP1 inh, MMP13 inh)
O=C(Oc1c(C(=O)c2ccccc2)sc2ccccc12)c1ccccc1	none (no result: WNV protease inh, Cdc25B block, DUSP1 inh, MMP13 inh)
Cc1ccc(-c2nc3s/c(=C\c4ccco4)c(=O)n3n2)cc1	BAP1 block active | BAP1 inh conf 55
COC(=O)CSc1nc2ccc(NC(=O)CSc3nnnn3Cc3ccccc3)cc2s1	BAP1 block active | BAP1 inh conf inactive
Cc1ccc(Cn2ncc3c(N4CCN(Cc5ccc(Cl)cc5)CC4)ncnc32)cc1	none (not shown: BAP1 block)
Oc1ccc(-c2[nH]ncc2Oc2ccccc2)c(O)c1O	none (no result: WNV protease inh, Cdc25B block, DUSP1 inh, MMP13 inh)
CCn1c(=O)c2cc(C(=O)N3CCCC3)sc2c2ccccc21	none (not shown: BAP1 block)

High-throughput results from PubChem BioAssay.
